We go through 94 molecules from PubChem BioAssay AID1565 (Sanford-Burnham Center for Chemical Genomics, 2009).

The campaign covered roughly 290,000 compounds. About 3,200 (1.1%) were called active. No stated cut-off is given here; in the data, active means inhibition above about 60%; inactive means the rest. What follows is part of a selection rich in actives, with near analogues and random picks from the rest.

As a reminder, the inhibition is the relative decrease from the control value, in per cent.

The target in this assay is Phosphoethanolamine/phosphocholine phosphatase (Homo sapiens) (UniProt Q8TCT1). Nature of the assay: PubChem AID 1565. The following applies: recombinant PHOSPHO1, absorbance phosphatase assay; at 13.3 µM; stronger effect = higher value.
Chain of Phosphoethanolamine/phosphocholine phosphatase (Homo sapiens) (Q8TCT1 whole entry, looked up): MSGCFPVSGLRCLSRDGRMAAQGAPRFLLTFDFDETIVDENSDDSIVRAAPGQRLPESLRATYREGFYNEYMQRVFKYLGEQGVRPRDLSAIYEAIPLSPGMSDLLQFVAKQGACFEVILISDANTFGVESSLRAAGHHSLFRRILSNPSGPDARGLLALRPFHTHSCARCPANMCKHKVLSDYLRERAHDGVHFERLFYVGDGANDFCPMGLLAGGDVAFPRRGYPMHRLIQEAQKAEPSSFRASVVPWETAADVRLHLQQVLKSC
In the case of `CCOc1ccccc1Nc1nnc(SCc2ccc(C(=O)OC)o2)s1`, the inhibition is 48.3% (inactive).

For `COC(=O)c1sc(=S)n(-c2ccc(Cl)cc2)c1C`, the inhibition is -2.1% (inactive).

For the molecule `COc1ccc(C(=O)NNC(=S)NC(=O)c2ccccc2)cc1`, the inhibition was 19.1% (inactive). In the case of `CCCCCN(C(=O)CCC(=O)OCC(=O)NCc1ccc(OC)cc1)c1c(N)n(CCCC)c(=O)[nH]c1=O`, the inhibition is 36.6% (inactive). For the molecule `COc1ccc2c(c1)C(NS(=O)(=O)OCC(Cl)(Cl)Cl)CCC2` (centres undefined), the inhibition was -7.3% (inactive). Under `CC(C)C(C(=O)NCc1ccco1)N(CC1CCCO1)C(=O)CNS(=O)(=O)c1ccc(F)cc1` (centres undefined) stands 46.2% (inactive). Turning to `CC(=O)Oc1ccc2c(=O)oc(-c3ccc([N+](=O)[O-])cc3)nc2c1`, the inhibition was 35.6% (inactive). As for `CCc1ccc(/C=N/NC(=O)c2nnn(-c3nonc3N)c2CN2CCc3ccccc32)cc1`, the inhibition is 23.3% (inactive). Turning to `COc1cccc(C(=O)N/N=C(\C)c2cccc(NC(=O)c3ccc(F)cc3)c2)c1OC`, the inhibition is 65.8% (active). Under `Cc1nnc(SCC(=O)Nc2ccc(S(=O)(=O)Nc3ccc(Cl)nn3)cc2)s1` stands 7.5% (inactive). For `COc1ccc(OC)c(NC(=O)CN(C)CCOc2ccc(Br)cc2)c1`, the inhibition is -11.8% (inactive). Under `O=S(=O)(NCc1ccccc1)c1ccc(S(=O)(=O)N2CCCC2)cc1` stands 3.4% (inactive); under `COc1ccc2[nH]c(=O)c(-c3noc(-c4ccc(F)cc4)n3)cc2c1`, 80.2% (active); under `C/C(=N/NC(=O)c1ccc(NC(=O)c2ccc(F)cc2)cc1)c1ccccc1`, -99% (inactive). As for `Cc1cc(NC(=O)CSc2nc3c(cc2C#N)CCCCC3)no1`, the inhibition is 56% (inactive). `CC(=O)Nc1ccc(NC(=O)c2sc3nc4c(c(-c5ccc(C)cc5)c3c2N)CCC4)cc1`: the inhibition was 14.1% (inactive). As for `Cc1ccc(-c2n[nH]c(=S)n2/N=C/c2cc3c(cc2[N+](=O)[O-])OCO3)cc1`, the inhibition is 99.7% (active). On to `CCOc1ccc(-c2n[nH]c(=S)n2/N=C/c2cc3c(cc2[N+](=O)[O-])OCO3)cc1`, for which the inhibition was 57.5% (inactive).

As for `Cn1cc(CN2CCCC(CO)C2)c(-c2ccc(Oc3ccccc3)cc2)n1` (centres undefined), the inhibition was 39.5% (inactive).

Regarding `COCc1ccc(CN2CCC(Oc3ccc(C(=O)NCc4ccccn4)cc3)CC2)o1`, the inhibition is 61% (active). Under `CSCCC(NC(=O)COc1ccccc1)C(=O)OCC(=O)c1cc2ccccc2o1` (centres undefined) stands 0.2% (inactive); under `CN(C(=O)CCN1C(=O)/C(=C/c2ccccc2F)SC1=S)C1CCS(=O)(=O)C1` (centres undefined), 52.6% (inactive); under `Cc1c(Cl)cccc1NC(=O)CCC(=O)N/N=C/c1ccco1`, 32.7% (inactive). As for `COc1ccc(-c2nnc(SCc3cccnc3)o2)cc1`, the figure is -4.4% (inactive); as for `COc1ccc(N2CCN(Cc3nnc(-c4ccccc4)o3)CC2)cc1`, -23.5% (inactive); as for `CCCc1nc(-c2cc3cc(C)ccc3[nH]c2=O)no1`, 76.8% (active).

Regarding `COc1cccc(CNC(=O)c2nnn(CC(=O)Nc3cc(C)ccc3C)c2N)c1`, the inhibition was 37.5% (inactive). As for `CN(CC(=O)Nc1ccccc1C(F)(F)F)C(=O)Cc1ccccc1F`, the figure is 18.7% (inactive); as for `CCOC(=O)c1ccc(NC2Nc3cc(C)nn3S2)cc1` (centres undefined), 62.2% (active). As to `Cn1c(SCC(=O)N2CCCC2)nnc1-c1ccc2c(c1)OCO2`, the inhibition was 35% (inactive). For the molecule `CCCCSc1nc2ccccc2[nH]1`, the inhibition is 11.7% (inactive). In the case of `Cc1cc(/C=N/Nc2ccc([N+](=O)[O-])cn2)c(C)n1-c1cccc(C(=O)O)c1`, the inhibition is 15.9% (inactive). As for `COc1ccc(Cc2nnc(SCC(=O)c3cccc([N+](=O)[O-])c3)n2C)cc1`, the inhibition was 76.3% (active).

Take `COc1cccc(NC(=O)c2nn(C34CC5CC(CC(C5)C3)C4)cc2[N+](=O)[O-])c1`: the inhibition is 6.2% (inactive). `COc1cc(-c2n[nH]c(=S)n2Cc2ccccc2)cc(OC)c1OC`: the inhibition is -91.1% (inactive).

`Oc1ccccc1/C=N/n1c(-c2cccs2)n[nH]c1=S`: the inhibition was 106% (active). As for `COc1cccc(C(=O)Nc2nnc(S(=O)(=O)N(C)c3ccccc3)s2)c1`, the figure is 41.2% (inactive). For the molecule `COc1cccc(CNC(=O)c2cccnc2Sc2ccc(Cl)cc2)c1`, the inhibition was 23.3% (inactive). As for `O=C(NNS(=O)(=O)c1ccc([N+](=O)[O-])cc1)C1CCCCC1`, the inhibition was 61% (active). As for `N#Cc1ccccc1-n1c(N)c(C(=O)N2CCCC2)sc1=S`, the figure is -13.6% (inactive); as for `CC(C)(C)c1ccc(/C=C/C(=O)NCCCn2ccnc2)cc1`, 33.7% (inactive); as for `Cc1nc2ccc(S(=O)(=O)N(C)CC(=O)NC(C)c3ccccc3)cc2s1` (centres undefined), 64% (active). On to `O=C(c1ccc(S(=O)(=O)N2CCOCC2)cc1)N1CCN(c2ccccc2)CC1`, for which the inhibition is 7.1% (inactive). Under `Cc1onc(C(=O)NN)c1C(=O)N1CCN(C(c2ccccc2)c2ccccc2)CC1` stands -25.8% (inactive). Regarding `COC(=O)Cc1cnc(NC(=O)CSc2nc(C(C)C)cc(=O)[nH]2)s1`, the inhibition is 26.5% (inactive). As for `COc1cccc(/C=N/Nc2ncc(C(F)(F)F)cc2Cl)c1O`, the figure is -8.9% (inactive); as for `Cc1nn(CCCC(=O)NCc2ccccc2Cl)c(=O)c2nccn12`, 35.7% (inactive).

`S=c1[nH]nc2c3c4c(sc3ncn12)CCCC4`: the inhibition was 106% (active). Take `CCCNC(=O)CCn1nc(-c2ccccc2)c2ccccc2c1=O`: the inhibition was 19.9% (inactive).

`O=C(CSc1nnc(-c2cccs2)n1-c1ccccc1)N1CCN(C(=O)c2ccco2)CC1`: the inhibition was 89.7% (active).

For the molecule `CC(C)C[C@@H](N)c1nnc(SCC(=O)c2ccc(Cl)cc2)o1`, the inhibition is 81.6% (active). Under `O=S(=O)(Nc1ccc2[nH]ncc2c1)c1ccccc1Cl` stands -129% (inactive).

Turning to `CCCc1cc(-c2n[nH]c(=S)n2Cc2ccccc2)cs1`, the inhibition was 82.7% (active). As for `CN(C)S(=O)(=O)c1ccc(C(=O)NCC(C)(C)N2CCOCC2)cc1`, the figure is 34.7% (inactive); as for `COc1cccc(C(=O)N2CCC(n3nccc3NC(=O)C3CCOC3)CC2)c1` (centres undefined), 40.8% (inactive). Under `COc1ccc(CC(=O)N[C@@H](CCSC)c2nc3ccccc3[nH]2)cc1` stands 12.4% (inactive); under `COc1ccc(C2/C(=C(/O)c3ccccc3)C(=O)C(=O)N2C)c(OC)c1` (centres undefined), -2.4% (inactive). Regarding `Cc1ccc(CNC(=O)CN2CCN(Cc3ccc(Cl)cc3)C2=O)cc1`, the inhibition was 4.8% (inactive). For `CCCn1c(C2CCCN2c2nc(-c3ccc(OC)cc3)cs2)nc2ccccc21` (centres undefined), the inhibition is -1.7% (inactive). Regarding `Cc1ccc(C(=O)N(CC(=O)NC2CCCC2)c2ccc(F)cc2)s1`, the inhibition is 40.5% (inactive). Take `Cc1c2cnn(CC(=O)NCc3ccccn3)c(=O)c2c(C)n1Cc1ccc(Cl)cc1`: the inhibition is -9% (inactive). Turning to `C/C=C(/C)C(=O)OC1Cc2c(ccc3ccc(=O)oc23)OC1(C)C` (centres undefined), the inhibition is 8.5% (inactive). Under `CCOc1ccc(NC(=O)CCCCCN2C(=O)[C@@H]3Cc4ccccc4CN3C2=O)cc1` stands 6.8% (inactive); under `CCOc1cc(C(=S)N2CCOCC2)ccc1O`, 96.3% (active).

With `CCn1c(SCC(=O)NCC2CCCO2)nc2cc(S(=O)(=O)N3CCCCC3)ccc21` (centres undefined), the inhibition was 14.5% (inactive).

For the molecule `Cc1nn(C)cc1CNC(=O)Nc1ccc(Cl)cc1`, the inhibition was 8% (inactive). As for `O=C(COc1ccc(Cl)cc1Cl)NCCCNC(=O)c1cnccn1`, the figure is 44.9% (inactive); as for `Cc1onc(-c2ccccc2)c1C(=O)NNC(=S)NC(=O)c1ccc(F)cc1`, -4.5% (inactive). Under `CCCCn1c(SCc2ncc(-c3ccccc3)o2)nc2cc(S(N)(=O)=O)ccc21` stands 75.4% (active).

Take `CCOc1ccc(/C(O)=C2\C(=O)C(=O)N(c3ccc(OC)cc3)C2c2ccccc2[N+](=O)[O-])cc1` (centres undefined): the inhibition was 60.8% (active). Under `COCc1cc(=O)oc2cc(NS(=O)(=O)c3ccc(C)cc3)ccc12` stands 22.5% (inactive).

For the molecule `Cc1cc(C)c(OCC(=O)N/N=C/c2ccco2)c(C)c1`, the inhibition is -1.4% (inactive). In the case of `O=C(NCCCc1ccccc1)C(=O)c1c[nH]c2ccccc12`, the inhibition was 38.2% (inactive). Turning to `CCC(C)Sc1nnc(-c2c[nH]c3ccccc23)n1CCOC` (centres undefined), the inhibition was 61.5% (active).

Turning to `Cc1cc(C)cc(NC(=O)NCc2ccccn2)c1`, the inhibition is 19% (inactive). Turning to `O=C(COc1ccc(S(=O)(=O)N2CCOCC2)cc1Cl)N1CCOCC1`, the inhibition was 19% (inactive). Take `Cc1ccc(C(=O)Oc2coc(CSc3nnc(NC(=O)c4cccs4)s3)cc2=O)cc1C`: the inhibition is -10.5% (inactive).

As to `COc1ccccc1C(=O)Nc1ccnn1C1CCN(Cc2cnn(C)c2)CC1`, the inhibition is 38.1% (inactive). For `CCn1c(SCC(=O)c2ccc(Cl)s2)nnc1-c1cccs1`, the inhibition is 31.9% (inactive). With `Cc1cccc(NS(=O)(=O)c2ccc(C(=O)NCC(C)(C)N3CCOCC3)cc2)c1C`, the inhibition was 65.4% (active). Take `O=[N+]([O-])c1ccc2c(c1)Nc1nc3ccccc3nc1N2`: the inhibition is 29.5% (inactive). For `CCOc1cc(C(=S)N2CCOCC2)ccc1OS(=O)(=O)c1ccc(Br)cc1`, the inhibition was 8.5% (inactive). For `CC1CCC(NC(=O)CN(C)S(=O)(=O)c2ccc3c(c2)c(=O)n(C)c(=O)n3C)CC1` (centres undefined), the inhibition is 58.3% (inactive). Under `CCCCSc1nnc2c(n1)OC=Nc1ccccc1-2` stands 60.8% (active). `O=C(CSc1nnc(CNC(=O)c2ccc(F)cc2)o1)Nc1ccc2c(c1)OCO2`: the inhibition was -23.1% (inactive). With `O=C(Nc1ccc([N+](=O)[O-])cc1)OCCc1ccccn1`, the inhibition is 17.9% (inactive).

In the case of `O=C(CSc1nnc(-c2cccnc2)n1Cc1ccco1)c1ccc(Cl)c(Cl)c1`, the inhibition was 71.1% (active). On to `O=C(C[C@H]1C(=O)N(c2ccc(F)c(F)c2)C[C@@H]1Cc1ccccc1)Nc1ccccc1`, for which the inhibition is -7.3% (inactive). Under `Cc1nc(NC(=O)c2ccc3c(c2)OCCO3)ccc1Br` stands 7.6% (inactive). On to `Cc1cccc(N2Cc3ccccc3C2=NC(=O)c2ccc(Cl)nc2)c1`, for which the inhibition is -3.9% (inactive). As to `Cc1ccc(OCCCC(=O)NC(C)c2ccccc2)c(C)c1` (centres undefined), the inhibition is 48.4% (inactive).

Take `COc1cccc2cc(C(=O)NCc3ccc(C)cc3)c(=N)oc12`: the inhibition was 37.7% (inactive). Under `CN(Cc1c(F)cccc1Cl)S(=O)(=O)c1cccs1` stands -15.8% (inactive). As for `O=C(O)c1cccc(N2C(=O)Nc3ccccc3N2O)c1`, the figure is 8.3% (inactive).
